# VCAM1 TNFa inh: inhibitors of TNFa-induced VCAM1 expression, primary screen, imaging, HUVEC, TNFa stimulus, immunofluorescence; HUVEC TNFa-induced VCAM-1 immunofluorescence, high-content imaging; inhibition, % at 2 µM; 95,000 compounds, 0.48% hits;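 active = inhibition above the batch mean plus 3 SD, with images confirmed as a hit by eye, cut at about 37% in these data; inconclusive = inhibition above that limit but hit not confirmed in images; inactive = inhibition not above that limit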;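 note: 0% = TNF-stimulated DMSO wells and 100% = unstimulated control wells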
# HUVEC tox TNFa: cytotoxicity in TNFa-stimulated HUVEC, primary screen, cytotoxicity control for VCAM1 expression modulator project, imaging, Hoechst nuclei count | HUVEC TNFalpha-stimulated, Hoechst cell count | cell count reduction, % at 2 µM | 93,000 compounds, 0.17% hits | AID 848, 2007;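 active = cell count reduction exceeding the screen mean by over 5 SD, scaled to untreated wells per plate, cut at about 78% in these data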;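 note: cells counted after 24 h of TNF alpha exposure following the 1 h pretreatment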
# IL1B NFkB inh: inhibitors of IL-1B driven NFkB p65 nuclear import, primary screen, imaging, HUVEC, IL-1B stimulus, high-content imaging; HUVEC IL-1B NFkB p65 nuclear translocation imaging; inhibition, % at 2 µM; 94,000 compounds, 0.43% hits;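 active = inhibition above about 30% together with a positive call from visual inspection of the well image, limit read from the data; inconclusive = inhibition above a set limit but visual check negative; inactive = inhibition not above a set limit, visual check negative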;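 note: nuclear over cytoplasmic p65 intensity ratio measured by imaging; 0% = IL-1B stimulated DMSO wells and 100% = unstimulated DMSO wells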
# NFkB transloc pot: enhancers of NFkB p65 translocation in HUVEC – imaging, IL-1B stimulus, high-content imaging, primary screen | AID 819, 2007 | activation, % at 2 µM | 94,000 compounds, 0.3% hits | HUVEC IL-1B NFkB p65 nuclear translocation imaging;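 active = activation above 40%, about the mean plus 3 SD, also judged a hit on visual image review; inconclusive = activation above 40% but not a hit on visual review; inactive = activation not above 40% and no visual hit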;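 note: percent activation is computed from the nuclear over cytoplasmic p65 intensity ratio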
# E-sel TNF inh: E-selectin induction blockers in HUVEC – imaging, immunofluorescence, high content, primary screen. HUVEC TNFa-induced E-selectin immunofluorescence. inhibition, % at 2 µM. AID 1246, 2008. 120,000 compounds, 0.71% hits;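 active = inhibition above the batch mean plus 3 SD, and confirmed as a hit on visual image review, cut at about 43% in these data; inconclusive = passes the inhibition cutoff but fails visual image review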;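 note: 0% = TNF-stimulated DMSO wells and 100% = unstimulated control wells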
# IL1B cytotox: cytotoxicity in IL-1B stimulated HUVEC, primary screen, cytotoxicity control for IL-1B NFkB translocation project, imaging, Hoechst nuclear count, IL-1B stimulus. HUVEC cell count loss. cell count reduction, % at 2 µM. 94,000 compounds, 0.41% hits;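 active = cell count reduction more than 3 SD above the screen-wide mean, cut at about 70% in these data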;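 note: normalized per plate to untreated control cells as the no-loss baseline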
# An asterisk follows results filed as active; ? = inconclusive; . = no result given. Sampled rows, rich in hits. Any-hit rate of the full collection: about 1.7%.
SMILES,VCAM1 TNFa inh,HUVEC tox TNFa,IL1B NFkB inh,NFkB transloc pot,E-sel TNF inh,IL1B cytotox
CCCCn1c(O)c(C=Nc2c(C)n(C)n(-c3ccccc3)c2=O)c(=O)[nH]c1=O,5.5,-4.6,-48.4,48.4*,-3.5,-45.6
O=c1cccc2n1CC1CC2CN(c2nc(N3CCCCC3)nc(N3CCCCC3)n2)C1 (stereo not drawn),.,.,.,.,-14.5,.
CCOC(=O)N(c1ccccc1)P1(=S)OCCO1,1.1,0.0,1.9,-1.9,79.4*,-12.0
C=CCN1C(=O)NC(=O)/C(=C/c2cccn2C)C1=O,-23.7,-37.6,40.8*,-40.8,17.2,2.2
COc1cc2c3c(c1OC)-c1cc(O)ccc1CC3NCC2 (stereo not drawn),43.9*,65.7,-2.0,2.0,-1.0,1.1
CN1CCc2nc(N)c(C#N)c(-c3ccccc3)c2C1,14.6,-20.6,5.7,-5.7,33.0,-30.6
Cc1oc(-c2cccs2)nc1CSCC(=O)N1CCC2(CC1)OCCO2,9.0,-11.3,.,.,67.5*,.
CC1(C)C2([N+](=O)[O-])CN3CN(C2)CC1([N+](=O)[O-])C3,.,.,.,.,24.8,.
CN1C(=O)C(C2(C#N)CCCCC2)C(=O)N(C)C1=O,16.6,-9.5,-48.5,48.5*,-8.4,2.6
COC(=O)C[C@]1(C(=O)OC)CN(C#N)N(c2ccc(Cl)cc2)C12c1ccccc1-c1ccccc12,100.0*,.,25.9,-25.9,88.5*,-123.3
CN(C)P(=O)(CCl)Nc1ccccc1 (stereo not drawn),.,.,.,.,-16.9,.
CCN1CCN(Cc2ccc(C)cc2C)CC1,.,.,.,.,3.7,.
O=C1NC(=O)N(Cc2ccco2)C(=O)/C1=C/c1cccn1CCOc1ccccc1Cl,.,.,.,.,-11.2,.
CCN1CCN(Cc2ccccc2C)CC1,.,.,.,.,95.1*,.
COc1ccc(-c2nc(CSCC(=O)N3CCC4(CC3)OCCO4)c(C)o2)cc1OC,-1.1,-36.8,-40.0,?,.,-50.9
CCOC(=O)N(c1ccccc1)P1(=S)OCC(C)O1 (stereo not drawn),-12.2,-6.1,-6.1,6.1,.,13.0
CN(C)C(=S)SSC(=S)N(C)C,.,.,.,.,85.6*,.
CCN1CCC2(CC1)NC(CO)(CO)CO2,18.1,-15.7,-9.5,9.5,-10.9,-32.8
O=C(CCCOc1ccc(Cl)cc1Cl)N1CCC2(CC1)OCCO2,16.0,-5.0,97.2*,-97.2,3.8,84.9*
Cc1ccc(N2C(=O)NC(=O)C3(Cc4ccccc4N4CCN(c5ccccc5)CC43)C2=O)cc1 (stereo not drawn),10.8,-6.2,-0.3,0.3,-28.7,14.4
Cc1c(N=Cc2c(O)n(Cc3ccccc3)c(=O)[nH]c2=O)c(=O)n(-c2ccccc2)n1C,.,.,.,.,5.0,.
O=C(N/N=C/C1C(=O)NC(=S)N(c2ccccc2)C1=O)c1cc(Br)c(O)c(Br)c1 (stereo not drawn),.,.,.,.,-9.6,.
CC(=NCCC(c1ccccc1)c1ccccc1)c1c(O)n(C)c(=O)n(C)c1=O,.,.,.,.,-12.8,.
CCC(C)n1c(O)c(/C=N/Nc2ccccc2)c(=O)[nH]c1=S (stereo not drawn),.,.,.,.,-10.3,.
O=C1CCN(C(=O)C(Cl)Cl)N1,.,.,.,.,-16.8,.
SMILES,VCAM1 TNFa inh,HUVEC tox TNFa,IL1B NFkB inh,NFkB transloc pot,E-sel TNF inh,IL1B cytotox
CCCCCc1nc2c(c(=O)c3ccccc3n2C)c(=O)n1C1CCCCCC1,.,.,.,.,-4.2,.
Cn1cccc1/C=C1/C(=O)NC(=O)N(Cc2ccccc2)C1=O,.,.,.,.,61.4*,.
Cn1c(O)c(C(c2ccccn2)c2c(O)n(C)c(=S)[nH]c2=O)c(=O)[nH]c1=S,0.6,4.7,-2.9,2.9,1.5,91.4*
CCN1CCC2(CCNC2)C1 (stereo not drawn),-1.6,-17.2,-25.8,25.8,97.9*,-5.7
O=C(c1ccc2c3c(cccc13)CC2)C1CCCN(CC2CC2)C1 (stereo not drawn),.,.,.,.,-36.0,.
CC(=O)Nc1nc(CCl)cs1,.,.,.,.,-18.0,.
CN1C2CCC1/C(=C/c1ccccn1)C(=O)/C2=C\c1ccccn1,.,.,.,.,96.4*,.
CCN1CCN(Cc2ccc(C)cc2)CC1,.,.,.,.,95.3*,.
O=S1(=O)CCN(CCc2c[nH]c3ccccc23)CC1,.,.,.,.,99.8*,.
CN1C(=O)N(C)C(=O)C2(Cc3ccccc3N3CCOCC32)C1=O (stereo not drawn),66.2*,32.3,-10.9,10.9,12.5,14.3
CN1CCc2nc3sc(C#N)c(N)c3c(-c3cccs3)c2C1,89.8*,74.4,2.4,-2.4,.,20.5
